Data from PubChem BioAssay (NCI).
Compounds without any hit were thinned out: in the full panel of roughly 79,000, 15% have a hit. The source made the active and inactive calls. Rule as the data show it: active = growth inhibition above about 70%; inactive = the rest.

How the values were obtained:
[1] = NCI Yeast Anticancer Drug Screen. Data for the rad52 strain (AID 147);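 also: 0% = growth of vehicle-treated control cultures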; conditions: S. cerevisiae rad52 mutant growth inhibition, hits give high values
Outline: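 Yeast strain carrying a DNA damage repair alteration was exposed to test compounds. Growth inhibition was measured relative to vehicle-treated controls.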

[2] = NCI Yeast Anticancer Drug Screen. Data for the wt1 strain (AID 149);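 also: 0% = growth of vehicle-treated wt1 cultures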; conditions: S. cerevisiae wt1 strain (SPY 50644) growth inhibition, hits give high values
Outline: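 wt1 yeast, compound-treated; % growth inhibition vs vehicle control.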

[3] = NCI Yeast Anticancer Drug Screen. Data for the rad50EPP+ strain (AID 151);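 also: 0% = growth of vehicle-treated control cultures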; conditions: S. cerevisiae rad50 mutant strain, hits give high values
Outline: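 Yeast strain carrying rad50 alteration (rad50EPP+) exposed to compounds; growth inhibition measured relative to vehicle-treated controls.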

[4] = NCI Yeast Anticancer Drug Screen. Data for the mgt1 strain (AID 153); conditions: S. cerevisiae mgt1 mutant growth inhibition, hits give high values
Outline: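 Yeast mgt1 strain (DNA repair/cell-cycle alteration panel) exposed to compounds; growth inhibition measured relative to vehicle-treated controls.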

[5] = NCI Yeast Anticancer Drug Screen. Data for the rad50 strain (AID 155);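 also: 0% = growth of vehicle-only cultures of the same strain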; conditions: S. cerevisiae rad50 strain growth inhibition, hits give high values
Outline: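 Genetically altered yeast (DNA repair pathway); compound treatment; growth inhibition vs vehicle ctrl.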

[6] = NCI Yeast Anticancer Drug Screen. Data for the mec2-1 strain (AID 157); conditions: S. cerevisiae mec2-1 strain, hits give high values
Outline: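 mec2-1 yeast strain, carrying an alteration in DNA damage repair or cell cycle control, was exposed to compounds; growth inhibition was measured relative to vehicle-treated controls.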

[7] = NCI Yeast Anticancer Drug Screen. Data for the rad14 strain (AID 159);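 also: 0% = growth of vehicle-treated control cultures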; conditions: S. cerevisiae rad14 strain growth inhibition, hits give high values
Outline: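 Test compounds were applied to a repair-deficient yeast strain. Its growth was then compared with that of cultures given vehicle alone, and inhibition was expressed relative to those controls.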

[8] = NCI Yeast Anticancer Drug Screen. Data for the sgs1 mgt1 strain (AID 161);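 also: 0% = growth of cultures given vehicle only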; conditions: S. cerevisiae sgs1 mgt1 strain, hits give high values
Outline: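 Yeast cells carrying a defined DNA-repair defect were exposed to test compounds. Growth inhibition was measured relative to vehicle-treated controls.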

[9] = NCI Yeast Anticancer Drug Screen. Data for the CLN2oe strain (AID 163);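 also: 0% = growth of vehicle-only control cultures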; conditions: S. cerevisiae CLN2oe strain, hits give high values
Outline: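 Yeast cells carrying a defined cell-cycle control alteration were exposed to test compounds. Growth inhibition was scored against vehicle-treated control cultures.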

[10] = NCI Yeast Anticancer Drug Screen. Data for the cln2 rad14 strain (AID 165);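 also: 0% = growth equal to vehicle treated cultures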; conditions: S. cerevisiae cln2 rad14 strain, hits give high values
Outline: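 Yeast carrying cln2 and rad14 alterations (cell cycle control and DNA damage repair) were exposed to compounds. Growth inhibition was measured against vehicle-treated controls.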

[11] = NCI Yeast Anticancer Drug Screen. Data for the bub3 strain (AID 167); conditions: S. cerevisiae bub3 mutant strain, hits give high values
Outline: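 Yeast carrying a defined mutation is treated with each compound, and growth is compared with that of vehicle-exposed cells to give inhibition.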

[12] = NCI Yeast Anticancer Drug Screen. Data for the wt2 strain (AID 169);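 also: 0% = growth of vehicle-treated yeast cultures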; conditions: S. cerevisiae wt2 strain growth inhibition, hits give high values
Outline: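 Yeast cells were exposed to test compounds, and growth inhibition was measured relative to vehicle-treated controls.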

[13] = NCI Yeast Anticancer Drug Screen. Data for the mlh1 strain (AID 171);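 also: 0% = growth of vehicle-treated control cultures of the same strain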; conditions: S. cerevisiae mlh1 strain growth inhibition, hits give high values
Outline: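 Yeast carrying a defined genetic alteration in DNA damage repair or cell cycle control were exposed to test compounds. Growth inhibition was measured relative to vehicle-treated controls.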

[14] = NCI Yeast Anticancer Drug Screen. Data for the sgs1 strain (AID 173);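 also: 0% = growth of vehicle-only control cultures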; conditions: S. cerevisiae sgs1 mutant, hits give high values
Outline: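 Yeast mutant strains carrying defined defects in DNA damage repair or cell cycle control were exposed to test compounds. Growth inhibition was scored against vehicle-treated controls.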

[15] = NCI Yeast Anticancer Drug Screen. Data for the mlh1 rad18 strain (AID 175); conditions: S. cerevisiae mlh1 rad18 strain growth inhibition, hits give high values
Outline: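 Growth inhibition of the yeast strain was measured after compound exposure and expressed relative to vehicle-treated controls. The strain carries defined defects in DNA damage repair.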

[16] = NCI Yeast Anticancer Drug Screen. Data for the rad18 strain (AID 177); conditions: S. cerevisiae rad18 mutant growth inhibition, hits give high values
Outline: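 Yeast carrying a defined DNA damage repair alteration were exposed to compounds. Growth inhibition was expressed relative to vehicle-treated controls.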

[17] = at 5.0 µM (retest, dose inferred, filed as 0.5)
[18] = at 50.0 µM (retest, dose inferred, filed as 5.0)

Measured: growth inhibition

Cc1nc2ccccc2cc1C[N+]12CN3CN(CN(C3)C1)C2
inactive: [1]; at 1.2 µM 1% | [1]; at 3.7 µM 3% | [1]; at 11.0 µM 6% | [1]; at 33.0 µM 29% | [2]; at 1.2 µM 0% | [2]; at 3.7 µM -2% | [2]; at 11.0 µM 0% | [2]; at 33.0 µM 3% | [2]; at 100.0 µM 20% | [3]; at 1.2 µM 0% | [3]; at 3.7 µM 1% | [3]; at 11.0 µM 1% | [3]; at 33.0 µM 21% | [4]; at 1.2 µM 2% | [4]; at 3.7 µM 5% | [4]; at 11.0 µM 4% | [4]; at 33.0 µM 6% | [4]; at 100.0 µM 36% | [5]; at 1.2 µM 1% | [5]; at 3.7 µM 9% | [5]; [17] -7% | [5]; at 11.0 µM 7% | [5]; at 33.0 µM 25% | [5]; [18] 55% | [6]; at 1.2 µM 2% | [6]; at 3.7 µM 4% | [6]; [17] -2% | [6]; at 11.0 µM 5% | [6]; at 33.0 µM 10% | [6]; [18] 28% | [6]; at 50.0 µM 25.1% | [6]; at 100.0 µM 32% | [7]; at 1.2 µM -2% | [7]; at 3.7 µM 6% | [7]; at 11.0 µM 3% | [7]; at 33.0 µM 11% | [7]; at 100.0 µM 47% | [8]; [17] -6% | [8]; [18] 27% | [8]; at 50.0 µM 47.2% | [9]; at 1.2 µM 1% | [9]; at 3.7 µM 1% | [9]; at 11.0 µM 4% | [9]; at 33.0 µM 6% | [9]; at 100.0 µM 25% | [10]; [17] -30% | [10]; [18] 4% | [10]; at 50.0 µM 19.9% | [11]; at 1.2 µM 4% | [11]; at 3.7 µM 4% | [11]; [17] 6% | [11]; at 11.0 µM 1% | [11]; at 33.0 µM 2% | [11]; [18] 2% | [11]; at 50.0 µM 42% | [11]; at 100.0 µM 26% | [12]; at 1.2 µM 1% | [12]; at 3.7 µM -5% | [12]; at 11.0 µM 4% | [12]; at 33.0 µM 11% | [12]; at 100.0 µM 46% | [13]; at 1.2 µM -1% | [13]; at 3.7 µM 1% | [13]; at 11.0 µM -6% | [13]; at 33.0 µM 4% | [13]; at 100.0 µM 46% | [14]; at 1.2 µM -1% | [14]; at 3.7 µM -2% | [14]; at 11.0 µM 2% | [14]; at 33.0 µM 28% | [15]; [17] -1% | [15]; [18] 39% | [15]; at 50.0 µM 68.2% | [16]; at 1.2 µM -1% | [16]; at 3.7 µM -2% | [16]; at 11.0 µM -2% | [16]; at 33.0 µM 16%
active: [1]; at 100.0 µM 90% | [3]; at 100.0 µM 85% | [5]; at 50.0 µM 84% | [5]; at 100.0 µM 85% | [14]; at 100.0 µM 80% | [16]; at 100.0 µM 83%

CC(C)CC(NC(=O)C(N)C(C)C)C(=O)NC(CCCCN)C(=O)Nc1ccc(N(CCCl)CCCl)cc1 (stereo unspecified)
inactive: [1]; at 1.2 µM 8% | [1]; at 3.7 µM 28% | [1]; at 11.0 µM 32% | [1]; at 33.0 µM 23% | [1]; at 100.0 µM 18% | [2]; at 1.2 µM -16% | [2]; at 3.7 µM -10% | [2]; at 11.0 µM -15% | [2]; at 33.0 µM -11% | [2]; at 100.0 µM -18% | [3]; at 1.2 µM 10% | [3]; at 3.7 µM 9% | [3]; at 11.0 µM 13% | [3]; at 33.0 µM 7% | [3]; at 100.0 µM 12% | [4]; at 1.2 µM -6% | [4]; at 3.7 µM -16% | [4]; at 11.0 µM -17% | [4]; at 33.0 µM -5% | [4]; at 100.0 µM -21% | [5]; at 1.2 µM 8% | [5]; at 3.7 µM 10% | [5]; [17] 38% | [5]; at 11.0 µM 8% | [5]; at 33.0 µM 0% | [5]; at 50.0 µM 16.4% | [5]; at 100.0 µM 2% | [6]; at 1.2 µM -21% | [6]; at 3.7 µM -17% | [6]; [17] 19% | [6]; at 11.0 µM -18% | [6]; at 33.0 µM -17% | [6]; [18] 22% | [6]; at 50.0 µM -7.45% | [6]; at 100.0 µM -16% | [7]; at 1.2 µM -2% | [7]; at 3.7 µM 0% | [7]; at 11.0 µM -2% | [7]; at 33.0 µM -2% | [7]; at 100.0 µM -8% | [8]; [17] 21% | [8]; [18] 34% | [8]; at 50.0 µM -48.5% | [9]; at 1.2 µM -3% | [9]; at 3.7 µM 7% | [9]; at 11.0 µM 6% | [9]; at 33.0 µM 1% | [9]; at 100.0 µM -2% | [10]; [17] 13% | [10]; [18] 25% | [10]; at 50.0 µM -7.1% | [11]; at 1.2 µM -23% | [11]; at 3.7 µM -16% | [11]; [17] 25% | [11]; at 11.0 µM -16% | [11]; at 33.0 µM -13% | [11]; [18] 17% | [11]; at 50.0 µM -28.2% | [11]; at 100.0 µM -25% | [12]; at 1.2 µM -89% | [12]; at 3.7 µM -88% | [12]; at 11.0 µM -86% | [12]; at 33.0 µM -74% | [12]; at 100.0 µM -78% | [13]; at 1.2 µM -1% | [13]; at 3.7 µM 9% | [13]; at 11.0 µM -3% | [13]; at 33.0 µM -5% | [13]; at 100.0 µM -19% | [15]; [17] 19% | [15]; [18] 37% | [15]; at 50.0 µM -44.7% | [16]; at 1.2 µM -7% | [16]; at 3.7 µM -12% | [16]; at 11.0 µM -16% | [16]; at 33.0 µM -20% | [16]; at 100.0 µM -23%
active: [5]; [18] 92%
